# A selection: hits, their analogues and other compounds. The true share with any hit is near 17%.
# ClpP mod = qHTS Assay for Activators of ClpP; 340,000 compounds, 1.9% hits; purified B. subtilis ClpP, FRET peptide cleavage, 20 min; Potency, µM (series often up to 57.5 µM), for inactives: top-dose activity change, negative = active; AID 651965, 2013; active = well fitted falling curve with a large enough effect; inconclusive = small, poorly fitted or top-dose-only effect; inactive = no such curve, though single readings can be large or run the other way; also: the source files actives as falling curves though it sought activators and does not explain the sign; nearly all actives have a fitted effect of over 65% in size
# Target sequence (P80244 whole entry, looked up): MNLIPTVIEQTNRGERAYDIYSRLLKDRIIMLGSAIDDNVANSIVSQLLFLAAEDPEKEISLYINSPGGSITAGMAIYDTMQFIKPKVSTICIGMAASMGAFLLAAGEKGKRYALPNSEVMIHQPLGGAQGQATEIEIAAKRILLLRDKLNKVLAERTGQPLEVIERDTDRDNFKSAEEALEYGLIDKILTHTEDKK
#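 Purified B. subtilis ClpP, 10 microg/mL final in Tris/HCl pH8 with KCl, BSA, glycerol and Tween-20, cleaved an Abz/nitrotyrosine-quenched decapeptide. Fluorescence (ex 320, em 430) was read at 0 and 20 min at room temperature. Delta was normalized to 5.8 microM ADEP and DMSO/no-enzyme controls.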
# TDP1 cell noCPT = qHTS for Inhibitors of human tyrosyl-DNA phosphodiesterase 1 (TDP1): qHTS in cells in absence of CPT. Potency, µM (top dose mostly 46.2 µM), for the others: at the highest dose activity change, negative = growth inhibition, hits mostly inhibitors. 420,000 compounds, 15% hits. DT40 Tdp1-/- hTDP1 cells, no CPT, ATP luminescence, 48 h; also: % is scaled to controls: 0 for no effect and ±100 for the full control effect; nearly all actives have a fitted effect of over 55% in size
#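 Compound effects on proliferation are scored in DT40 Tdp1-/-;hTDP1 cells in the absence of CPT. ATP levels (CellTiter-Glo luminescence) are recorded after a ≥48 hr, 37 °C incubation.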
# TDP1 cell CPT = DT40-hTDP1 cell growth loss with CPT; chicken DT40 Tdp1-/-;hTDP1 cells + 20 nM CPT, ATP luminescence, 48 h; AID 686979; Potency, µM (titrated, usually from 46.2 µM), inactives show at the highest dose activity change, negative = growth inhibition, usual class: inhibitors; 420,000 compounds, 12% hits; also: % is scaled to controls: 0 for no effect and ±100 for the full control effect; nearly all actives have a fitted effect of over 55% in size
#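 Cell growth measured by CellTiter-Glo luminescence after a minimum 48 h, 37 C compound exposure with 20 nM CPT in Tdp1-knockout DT40 cells stably expressing hTDP1, seeded 400/well; qHTS titration format.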
# TDP1 inh = inhibitors of human tyrosyl-DNA phosphodiesterase TDP1; Q9NUW8; recombinant TDP1, AlphaScreen DNA substrate cleavage; Potency, µM (titrated, usually from 130 µM), for the others: top-dose activity change, negative = inhibition, actives largely listed as inhibitors; 350,000 compounds, 0.28% hits; AID 485290; also: % is scaled to controls: 0 for no effect and ±100 for the full control effect; nearly all actives have a fitted effect of over 40% in size
#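 Recombinant E. coli-expressed Tdp1 (1 nM) preincubated with compound 15 min at RT, then 5'-biotin/3'-phosphotyrosine-FITC DNA substrate (15 nM) added for 5 min. AlphaScreen beads (10 ug/ml) added, 10 min RT; tyrosine-FITC cleavage read as signal loss.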
# An asterisk follows results filed as active; ? = inconclusive; / = no result shown; [ ] = dose if it differs, or a comment. Unless noted, calls follow the shape of the dose curve; as a rule, active = well fitted curve in the direction sought with a large enough effect; inconclusive = small, poorly fitted or top-dose-only effect, or another doubt; inactive = no such curve, though single readings can be large; an effect the other way counts as inactive or inconclusive. Potency is read from the fitted curve at half-maximal effect.
SMILES,ClpP mod,TDP1 cell noCPT,TDP1 cell CPT,TDP1 inh
CCOC(=O)c1cccc(NC(=O)CCSCCc2ccccn2)c1,-2%,-6%,7%,2%
COCC(C)n1c(SCC(=O)N2CCc3ccccc3C2)nc2ccccc2c1=O (stereo not given),13µM*,1.8µM*,2.3µM*,8%
Cc1ccc(NC(=O)CSc2nc(-c3cccs3)nc3cc(=O)[nH]n23)cc1,0%,2%,3%,-3%
Cc1ccc(NC(=O)Cn2nc3c(cc2=O)CCCC3)cc1Cl,0%,-24%,-14%,0%
COC(=O)N/N=C/c1cc(Cl)c(OCc2ccccc2F)c(OC)c1,/,23µM*,?,/
Cc1cc(Br)ccc1NC(=O)CNC(=O)CNc1cccc([N+](=O)[O-])c1,1%,?,21µM*,1%
CC(C)NC(=S)NC(=O)/C=C/c1ccc(F)cc1,1%,15µM*,21µM*,5%
CC(C)CCN1CCN(Cc2ccon2)CC1CCO (stereo not given),/,-20%,-6%,4%
N=C1C(=O)NC(=O)C1c1ccccc1 (stereo not given),1%,-24%,-2%,/
O=C(NCCN1C(=O)S/C(=C\c2cccc(Cl)c2Cl)C1=O)C1=COCCO1,-8%,2.6µM*,1.5µM*,0%[56.1 µM]
CCN(CC(=O)Nc1ccccc1OC)C(=O)c1cc(S(=O)(=O)N2CCCCCC2)ccc1OC,-3%,12µM*,16µM*,-5%
COc1ccc(-c2ccc(C(=O)Nc3cccc(C(C)=O)c3)c3occc23)c(C)c1,-27%,8.2µM*,12µM*,/
Cc1cccc(NC(=O)CNC(=O)COc2ccc(-c3ccc(C#N)cc3)cc2)c1C,?,13µM*,-22%,1%
Cc1cccc(Sc2c([N+](=O)[O-])ncn2C)n1,-2%,-15%,-5%,4%
COc1cccc(NC(=O)c2c(C)nn(-c3cccc(C)c3)c2-n2cccc2)c1,-26%,?,?,3%
NS(=O)(=O)c1cccc(NC(=S)NC(=O)C23CC4CC(CC(C4)C2)C3)c1,-1%,21µM*,?,4%
O=[N+]([O-])c1ccc(Oc2cc(NC3CCCCCCC3)c([N+](=O)[O-])cc2[N+](=O)[O-])cc1,1%,-19%,?,/
COc1cccc(-c2nn(C)c3sc(C(=O)N4CCOCC4)cc23)c1,-18%,?,-26%,10%
COc1ccc(OC)c(CNC(=O)c2nn(C)c3c2CS(=O)(=O)c2ccccc2-3)c1,2%,-19%,4%,2%
CC[C@@H](C)[C@@H](C(=O)Nc1ccc(C)cc1)N1Cc2ccccc2C1=O,-2%,?,?,-1%
Cc1ccc(NC(=O)CC(C)S(=O)(=O)c2ccc3c(c2)NC(=O)CO3)cc1Cl (stereo not given),1%,21µM*,-7%,2%
CC(C)C1COc2cc3oc(=O)ccc3cc2O1 (stereo not given),/,-10%,-8%,-7%[56.1 µM]
Cc1ccccc1CSCC(=O)c1c(N)n(CC(C)C)c(=O)n(C)c1=O,?,23µM*,?,-7%
COc1ccc(NC(=O)C[C@H]2C(=O)N(c3ccc(OC)cc3)C[C@@H]2C)cc1,-2%,?,-28%,/
Cc1cc(-c2c(C)[nH]n(-c3ccc(Cl)cc3)c2=O)n[nH]1,-4%,13µM*,7.3µM*,12%
CCCCN(CC)CCCn1cnc2c([nH]c3ccc(Cl)cc32)c1=O,-14%,21µM*,21µM*,-3%
Cc1ccc(S(=O)(=O)N2C[C@H]3C(=O)C[C@@H](c4ccccc4)N(S(C)(=O)=O)[C@H]3C[C@H]2c2ccccc2)cc1,0%,?,?,/
CCCN(CCC)c1nc(-c2ccccn2)nc2ccccc12,/,3.3µM*,1.3µM*,/
COc1ccc(S(=O)(=O)Nc2cccc(-c3ccc(N4CCCCC4)nn3)c2)cc1F,-1%,?,?,9%

# Screens (PubChem)
